Test results from PubChem BioAssay AID1852 (Sanford-Burnham Center for Chemical Genomics, 2009).
The whole screen tested about 2,500 compounds, of which about 1,100 (44%) were called active.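 How the source made its calls: active means inhibition above 50% at 4 µM in the single-point screen; inactive means inhibition of 50% or less.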 So high a share suggests a set chosen from earlier hits. This is one part of the list.

experiment: TNF-a-driven NF-kB reporter inhibitors, primary screen, selectivity assay for NOD1/NOD2 signaling inhibitor project, cell-based, HEK293T NF-kB-Luc, luminescence (AID 1852); settings: TNF-a induced, 14 h, at 4 µM, hits give high values

SMILES	inhibition
O=C(COc1ccc2c(-c3ccccc3)cc(=O)oc2c1)Nc1cccnc1	34.1% (inactive)
Cc1c(Cl)cccc1NC(=S)NNc1ncc(C(F)(F)F)cc1Cl	28.7% (inactive)
O=C(N/N=C/c1cc(Cl)c(O)c(Cl)c1)c1cc2c(ccc3ccccc32)o1	42.9% (inactive)
COc1ccccc1NS(=O)(=O)c1cccc(-n2c(O)c(C=Nc3ccccc3C(=O)O)c3ccccc3c2=O)c1	69% (active)
COc1ccc(CCNC(=S)N2CCC(Cc3ccccc3)CC2)cc1OC	47.4% (inactive)
O=C(Nc1nc(-c2ccccc2)cs1)c1ccccc1NS(=O)(=O)c1ccc(F)cc1	91.5% (active)
O=C(Nc1nnc(-c2cccs2)o1)c1cccc(Oc2ccccc2)c1	103% (active)
CCNS(=O)(=O)c1ccc(NC(=O)Cn2cc([N+](=O)[O-])cn2)cc1	25% (inactive)
O=C(Nc1sc2c(c1C(=O)NCCCO)CCCC2)c1ccccc1	35.2% (inactive)
c1csc(Cc2nn3c(-c4ccncc4)nnc3s2)c1	42.2% (inactive)
Cc1ccc(NC(=O)O/N=C/c2c(C)nn(C(C)(C)C)c2C)cc1Cl	90.2% (active)
COc1nc(Nc2nc3ccccc3c(=O)[nH]2)nc2ccc(C)cc12	67.4% (active)
Cc1cccc(CS(=O)(=O)c2ncc(Cl)c(C(=O)Nc3c(C)cccc3C)n2)c1	46.2% (inactive)
O=c1c2cc(Cl)ccc2nc(-c2ccc(Cl)c(Cl)c2)n1O	74.1% (active)
O=C(Nc1sc2c(c1C(=O)O)CCCC2)c1ccc(Cl)cc1	29.8% (inactive)
COc1ccccc1NC(=O)CSc1nc2sc(C)c(C)c2c(=O)n1C	26.3% (inactive)
O=C(CN1C(=O)c2ccccc2S1(=O)=O)c1ccc2c(c1)OCCO2	95% (active)
O=[N+]([O-])c1ccc(NC(=S)NCCc2ccc(Cl)cc2)cc1	87.9% (active)
COc1ccc(N(C(=O)CCl)C(C(=O)NC2CCCCC2)c2cccnc2)cc1 (configuration not stated)	87.1% (active)
COc1ccc(-c2cc(=O)oc3c(C)c(OC(=O)c4cccs4)ccc23)cc1	63.9% (active)
CC(C)(C)c1ccc(-c2noc(CCC(N)=O)n2)cc1	73.6% (active)
CCOC(=O)c1c(-c2ccccc2)oc2cc(Br)c(O)c(C=O)c12	50% (inactive)
Nc1ccc(Oc2cccc(Oc3ccc(N)cc3)c2)cc1	54.8% (active)
COc1cc2ncnc(NCCc3ccccc3)c2cc1OC	4.6% (inactive)
COc1ccc(OC)c(CCNC(=O)Cn2nc(C)c3c(C)n(-c4ccc(C)cc4)nc3c2=O)c1	69.7% (active)

SMILES	inhibition
COc1ccc(C(=O)O/N=C(\N)c2ccc(Br)cc2)cc1	-10.5% (inactive)
CCOc1ccc(NC(=O)c2ccc(CN3CCc4ccccc4C3)cc2)cc1	3% (inactive)
CC1(C)C=C2[C@H]3CC[C@@H]4[C@@]5(C)CCC(=O)C(C)(C)[C@@H]5CC[C@@]4(C)[C@]3(C)CC[C@@]2(C(=O)O)CC1	1.3% (inactive)
CC1=C(C(=O)NC2CCCc3c2cnn3-c2ccc(F)cc2F)OCCO1 (configuration not stated)	40.2% (inactive)
O=C(O)c1cccc(-c2ccc(/C=N/n3cnc4sc5c(c4c3=O)CCCC5)o2)c1	-30.8% (inactive)
Cc1ccc(NC(=O)CC(=O)c2ccc([N+](=O)[O-])cc2)cc1S(=O)(=O)Nc1cccc(Cl)c1	15.2% (inactive)
Cc1cccc(NC(=O)CCNC(=O)c2ccc(Br)cc2)c1C	-6.4% (inactive)
COc1cc(C(=O)Nc2cccc(-c3nc4cc(C)ccc4o3)c2)cc(OC)c1OC	-51.1% (inactive)
Cc1cc(Nc2cccc([N+](=O)[O-])c2)n2c(nc3ccccc32)c1C#N	78.7% (active)
CC[n+]1c(/C=C2\Sc3ccccc3N2C)ccc2cccc(C)c21	70.3% (active)
CC(C)(C)c1ccc(-c2noc(CCC(=O)Nc3cccnc3)n2)cc1	71.6% (active)
Cc1sc2ncnc(Sc3nnnn3-c3ccccc3)c2c1C	89.8% (active)
O=C(N/N=C/c1ccc([N+](=O)[O-])s1)c1cccc(Br)c1	66.8% (active)
Cc1ccc(S(=O)(=O)n2c(N)nc3ccccc32)cc1	-1.7% (inactive)
COc1ccc(OC)c(NC(=O)CSc2ncnc3c2cnn3-c2ccccc2Cl)c1	36.9% (inactive)
CN(C)S(=O)(=O)c1cccc(CSCc2cccc(S(=O)(=O)N(C)C)c2)c1	42.8% (inactive)
COc1ccc(-c2cn[nH]c2-c2ccc(OC)cc2)cc1	63.6% (active)
O=C(NC(Nc1nc2ccc([N+](=O)[O-])cc2s1)(C(F)(F)F)C(F)(F)F)c1ccccc1Cl	85% (active)
COC(=O)N1C(=O)[C@@](Cc2ccccc2)(c2ccccc2)N1C(=O)OC	59.8% (active)
CC(C)NC(=S)NC(c1ccccc1)(c1ccccc1)c1ccccc1	19.3% (inactive)
O=C(COC(=O)c1ccccc1C(=O)c1ccc(Cl)c([N+](=O)[O-])c1)NC1CCCCCC1	27.6% (inactive)
COc1cccc(/C=C2/SC(=S)N(CCCC(=O)Nc3ccc(O)cc3)C2=O)c1	19.5% (inactive)
CCc1cccc(NC(=O)C2CCCN(S(=O)(=O)c3cccs3)C2)c1 (configuration not stated)	18.2% (inactive)
Cc1cccc(NC(=O)C2CCN(S(=O)(=O)c3ccc4c(c3)NC(=O)CO4)CC2)c1	11.7% (inactive)
Cc1ccc(C(=O)O/N=C(\N)c2ccccn2)c(Cl)c1	-56.4% (inactive)

SMILES	inhibition
CS(=O)(=O)c1ccc(C(=O)OCc2nnc(-c3ccccc3)o2)cc1[N+](=O)[O-]	38.9% (inactive)
CC(C)Cn1c(N)c(C(=O)COC(=O)CC23CC4CC(CC(C4)C2)C3)c(=O)n(C)c1=O	26.6% (inactive)
O=C(CCl)c1cc2c3c(c1)CC(=O)N3CCC2	90.7% (active)
COc1ccc(N(CC(=O)Nc2cccc(N(C)S(C)(=O)=O)c2)S(=O)(=O)c2ccc(C)cc2)cc1	14.3% (inactive)
O=C(Nc1nnc(SCc2ccc(F)cc2)s1)c1ccccn1	109% (active)
O=C(/C=C/c1ccco1)Oc1cc(Br)cc(/C=N/NC(=O)c2ccccc2O)c1	44.6% (inactive)
COc1ccc(CNC(=O)c2ccc3ccccc3n2)cc1OC	38% (inactive)
Cc1csc(SCC(=O)Nc2cccc3nsnc23)n1	100% (active)
CN(C)c1ccc(-c2noc(C3CCN(S(=O)(=O)c4cccc(Cl)c4)CC3)n2)cc1	31% (inactive)
O=C(Nc1nnc(-c2ccc(F)cc2)o1)c1cc(Cl)sc1Cl	96.6% (active)
O=C(c1ccc(S(=O)(=O)c2ccccc2Cl)c([N+](=O)[O-])c1)N1CCCCCC1	26.2% (inactive)
Nc1ncnc(Nc2ccccn2)c1[N+](=O)[O-]	22.8% (inactive)
Cc1ccc(-c2nn(-c3ccccc3)cc2/C=N/NC(=O)c2ccc(Br)o2)cc1	95.5% (active)
COc1ccc(CCNc2ncnc3cc(OC)c(OC)cc23)cc1OC	54.8% (active)
CCOc1ccc2c(c1)C(=NNC(=O)c1ccncc1)c1cc(OCC)ccc1-2	106% (active)
O=C1CSC(c2cccnc2)N1CCc1ccccn1 (configuration not stated)	0.7% (inactive)
Cc1cc(S(=O)(=O)NCc2ccncc2)c(C)cc1Br	22.7% (inactive)
CS(=O)(=O)c1ccc(S(=O)CC(=O)OCc2ccccc2)c([N+](=O)[O-])c1 (configuration not stated)	50.2% (active)
S=C(Nc1ccc(Cl)c(Cl)c1)NC1CCCCC1	44.7% (inactive)
Cc1cc(OCC(=O)Nc2ccncc2)cc(C)c1Br	34.4% (inactive)
CCOC(=O)c1cccc2c1-c1ccccc1/C2=N/O	48.8% (inactive)
O=C(Nc1ccc(Oc2cccnc2)cc1)C1CCN(Cc2cc(Cl)ccc2O)CC1	47.8% (inactive)
CC(=O)N1CCc2cc(S(=O)(=O)NCc3ccc(C)cc3)ccc21	26.3% (inactive)
Cc1nn(Cc2ccccc2)c(Cl)c1C(=O)OC(C)C#N (configuration not stated)	40.7% (inactive)
COc1ccc(-c2nn(-c3ccccc3)cc2/C=N/NC(=O)c2ccc(Br)o2)cc1	94.1% (active)

SMILES	inhibition
O=C(O)c1ccc(N/N=C/c2ccc(OC(=O)c3cccc(Cl)c3)cc2)cc1	-26.3% (inactive)
Cc1ccc(S(=O)(=O)c2c(C(=O)c3ccccc3)cnc3cc4c(cc23)OCCO4)cc1	1.5% (inactive)
CCn1nc([N+](=O)[O-])c(C(C#N)c2nc3cc(C(F)(F)F)ccc3s2)c(Cl)c1=O (configuration not stated)	34.1% (inactive)
Fc1ccc(CSc2nnc(-c3ccncc3)o2)cc1	70.1% (active)
O=C(N/N=C/c1c(O)ccc2ccccc12)c1ccc(Br)o1	34.2% (inactive)
O=C(Nc1cccc(NC(=O)c2sc3ccccc3c2Cl)c1)c1ccco1	-117% (inactive)
COc1cc(CNc2ccc3[nH]c(=O)[nH]c3c2)ccc1OCc1ccccc1C	37.1% (inactive)
Cc1nc(N2CCN(c3ccccn3)CC2)c2c(C)c(C(=O)N3CCN(c4ccccc4F)CC3)sc2n1	-27.6% (inactive)
Cc1ccccc1-n1nnnc1Sc1nnnn1-c1ccccc1	75.4% (active)
CCN1/C(=C/c2sc(-c3ccccc3C)c[n+]2C)Sc2ccccc21	95.5% (active)
Cc1ccc(C(=O)N/N=C/c2c(O)ccc3ccccc23)cn1	73.2% (active)
COc1ccc2c(c1OC)C(=O)OC2Nc1nc(-c2ccccc2)cs1 (configuration not stated)	62.2% (active)
O=C(CSC1=NNC(c2ccccn2)S1)Nc1ccccc1 (configuration not stated)	50.1% (active)
O=C1C(=O)N(c2nccs2)C(c2ccccc2)/C1=C(\O)c1ccc2c(c1)OCCO2 (configuration not stated)	31.4% (inactive)
Cc1cccc(C)c1OCC(=O)OC/C(O)=C(\C#N)c1nc2ccccc2[nH]1	101% (active)
CCN1CCN(S(=O)(=O)c2c(C)cc(C)cc2C)CC1	54.2% (active)
NS(=O)(=O)c1ccc(NC(=O)c2cc(Cl)ccc2Cl)cc1	14.7% (inactive)
O=C(Nc1ccc(Cl)cn1)c1ccc(Br)c(S(=O)(=O)N2CCCCC2)c1	39.5% (inactive)
Cc1nnc(SCC(=O)N2CCC(c3noc4ccc(F)cc34)CC2)s1	84.5% (active)
COc1ccccc1N1CCN(c2ncnc3sc(C)c(-c4ccccc4)c23)CC1	26.9% (inactive)
COc1ccccc1NS(=O)(=O)c1cccc(NC(=O)c2sc3ccccc3c2Cl)c1	39.2% (inactive)
COc1ccc(S(=O)(=O)NCC2CCCN(Cc3cccnc3)C2)cc1 (configuration not stated)	-9.5% (inactive)
